{"source": "PubChem BioAssay (EPA / NIEHS)", "note": "Activity calls are given as the source filed them. Rule for the calls: active = hit-call score of the fitted dose curve at least 0.9, where 1 is the maximum; inactive = score below 0.9.", "data": [{"test": "ATG_RORE_CIS: Attagene CIS-FACTORIAL HepG2 Assay for human RAR-related Orphan Receptor Element (RORE) (AID 2282959)", "details": "HepG2 Attagene cis-factorial RORE reporter, mRNA; actives raise or lower the signal", "procedure": "ATG_CIS is a cell-based, multiplexed-readout assay that uses HepG2, a human liver cell line, with measurements taken at 24 hours after chemical dosing in a 24-well plate.ATG_RORE_CIS is one of 52 assay component(s) measured or calculated from the ATG_CIS assay. It is designed to make measurements of mRNA induction, a form of inducible reporter, as detected with fluorescence intensity signals by Reverse transcription polymerase chain reaction (RT-PCR) and Capillary electrophoresis technology.Data from the assay component ATG_RORE_CIS was analyzed into 1 assay endpoint. This assay endpoint, ATG_RORE_CIS, was analyzed with bidirectional fitting relative to DMSO as the negative control and baseline of activity. Using a type of inducible reporter, measures of mRNA for gain or loss-of-signal activity can be used to understand the reporter gene at the transcription factor-level as they relate to the gene RORA and RORB and RORC. Furthermore, this assay endpoint can be referred to as a primary readout, because this assay has produced multiple assay endpoints where this one serves a reporter gene function. To generalize the intended target to other relatable targets, this assay endpoint is annotated to the nuclear receptor intended target family, where the subfamily is orphan.\nHuman liver HepG2 cells are transiently transfected with multiple reporter transcription units (MRTUs) in 6-well plates using FuGene 6 reagent (Roche; 3 ml FuGene/1 mg DNA). The MRTU constructs are regulated by a cis-regulating element (promoter). […] A major difference between the CIS and TRANS system is that in CIS activities of endogenous TFs are measured, whereas the TRANS assay evaluates changes in activities of exogenous, chimeric NR-Gal4 proteins. […] At the end of 24 hour incubation, total RNA was isolated using TriZol reagent (Invitrogen). The isolated RNA is then reverse-transcribed using oligo(dT) primer and Mo-MLV reverse transcriptase (Invitrogen) with DNAse I (Ambion) treatment for 30 min. The one-tenth of the produced cDNA was amplified by PCR using Taq DNA polymerase (Invitrogen) and two reporter sequence-specific primers. The PCR products were fluorescently labeled by primer extension with 6-arboxyfluorescein (6-FAM) 5'-labeled reporter sequence-specific primer (2 min at 95 C, 20 s at 68 C and 10 min at 72 C) and these products were digested with 5U of HpaI (New England Biolabs) for 2h at 37 C. The fragments were purified using Qiaquick PCR columns (Qiagen), analyzed on an ABI 3130xL genetic analyzer (Applied Biosystems) with peak positions identified by using a set of X-rhodamine (ROX)-labeled MapMarker1000 molecular weight standards (BioVentures). The raw capillary electrophoresis data was processed using Attagraph software (Attagene).", "values": [{"smiles": "CCOP(=S)(OCC)SCSc1cc(Cl)ccc1Cl", "outcome": "inactive"}, {"smiles": "N#CCC#N", "outcome": "inactive"}, {"smiles": "COC(=O)Nc1cccc(OC(=O)Nc2cccc(C)c2)c1", "outcome": "inactive"}, {"smiles": "O=C(NC(=O)c1c(F)cccc1F)Nc1ccc(Cl)cc1", "outcome": "inactive"}, {"smiles": "O=C(NC(=O)c1c(F)cccc1F)Nc1cc(Cl)c(F)c(Cl)c1F", "outcome": "inactive"}, {"smiles": "O=S(=O)(F)C(F)(F)C(F)(F)C(F)(F)C(F)(F)F", "outcome": "inactive"}, {"smiles": "Oc1cccc(-c2ccccc2)c1", "outcome": "inactive"}, {"smiles": "C=C(C)C(=O)OCCCCOC(=O)C(=C)C", "outcome": "inactive"}, {"smiles": "C=CC(Cl)CCl", "note": "(stereo not given)", "outcome": "inactive"}, {"smiles": "Clc1cnc(Oc2ccc(Oc3ncc(Cl)cc3Cl)cc2)c(Cl)c1", "outcome": "inactive"}, {"smiles": "C#C[C@]1(O)CC[C@H]2[C@@H]3CCC4=CC(=O)CC[C@]4(C)[C@H]3CC[C@@]21C", "outcome": "inactive"}, {"smiles": "CCOC(=O)CCN(SN(C)C(=O)Oc1cccc2c1OC(C)(C)C2)C(C)C", "outcome": "inactive"}, {"smiles": "CC(C)[C@@H](Nc1ccc(C(F)(F)F)cc1Cl)C(=O)OC(C#N)c1cccc(Oc2ccccc2)c1", "note": "(stereo not given in full)", "outcome": "inactive"}, {"smiles": "CC(C)(C#N)N=NC(C)(C)C#N", "outcome": "inactive"}, {"smiles": "CCC[CH2][Sn]([CH2]CCC)([CH2]CCC)[CH2]CCC", "outcome": "inactive"}, {"smiles": "CCOP(=S)(OCC)Oc1ccc(Cl)cc1Cl", "outcome": "inactive"}, {"smiles": "CCOP(=O)(OCC)OC(=CCl)c1ccc(Cl)cc1Cl", "outcome": "inactive"}, {"smiles": "CCC[N+](CCC)(CCC)CCC", "outcome": "inactive"}, {"smiles": "Cc1cc(C(C)(C)c2ccc(O)c(C)c2)ccc1O", "outcome": "inactive"}, {"smiles": "N#CCCC(Br)(C#N)CBr", "note": "(stereo not given)", "outcome": "inactive"}, {"smiles": "C=C(C)[C@@H]1CC=C(C=O)CC1", "outcome": "inactive"}, {"smiles": "CCCCOC(C)=O", "outcome": "inactive"}, {"smiles": "CCN(CC)C(=O)C(Cl)=C(C)OP(=O)(OC)OC", "outcome": "inactive"}, {"smiles": "CN(N=O)c1ccc([N+](=O)[O-])cc1", "outcome": "inactive"}, {"smiles": "BrCCCCBr", "outcome": "inactive"}, {"smiles": "O=C1c2ccccc2C(=O)C1C(=O)C(c1ccccc1)c1ccc(Cl)cc1", "note": "(stereo not given)", "AC50": "8.58 µM (active)"}, {"smiles": "Clc1cccc(Cl)c1", "outcome": "inactive"}, {"smiles": "CCCCC(CC)C(=O)Cl", "note": "(stereo not given)", "outcome": "inactive"}, {"smiles": "C[C@]12CC[C@@H](O)C[C@@H]1CC[C@@H]1[C@@H]2CC[C@]2(C)C(=O)CC[C@@H]12", "outcome": "inactive"}, {"smiles": "CC(C)CP(=S)(S)CC(C)C", "outcome": "inactive"}, {"smiles": "C=CCc1ccccc1O", "outcome": "inactive"}, {"smiles": "NC(=O)c1ccc(N)nc1", "outcome": "inactive"}, {"smiles": "O=C/C(Cl)=C(/Cl)C(=O)O", "outcome": "inactive"}, {"smiles": "C=CCN=C=S", "outcome": "inactive"}, {"smiles": "Brc1c(Br)c(Br)c(Oc2c(Br)c(Br)c(Br)c(Br)c2Br)c(Br)c1Br", "outcome": "inactive"}, {"smiles": "Cc1cc(-c2cc(C)c(N)c(C)c2)cc(C)c1N", "outcome": "inactive"}, {"smiles": "O=C(O)C1(c2ccc3c(c2)OC[C@H](Cc2ccc(-c4ccccc4)cc2)[C@H]3O)CCCC1", "outcome": "inactive"}, {"smiles": "BrCc1ccc(Br)cc1", "outcome": "inactive"}, {"smiles": "C=CCOC(N)=O", "outcome": "inactive"}, {"smiles": "O=C(Cc1ccccc1)OCCc1ccccc1", "outcome": "inactive"}]}]}
